# Measured values from PubChem BioAssay AID1053125 (Broad Institute, 2014).
# Measured potencies and affinities stand elsewhere. A number with no mark means an inactive call.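 Rule for the calls: active = viability loss whose fitted half-maximal concentration is at most twice the top valid tested dose; inconclusive = flat curve with 30 to 70% loss, or poor fit; inactive = the rest.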
# Assay: HepG2 cell cytotoxicity, dose response, cytotoxicity control, ATP luminescence, cherry-pick, set 6 (AID 1053125)
# Conditions: HepG2 viability, ATP luminescence (CellTiter-Glo), 72 h; series mostly up to 26 µM; activity change, negative = cytotoxicity: at the top concentration
row,SMILES,"activity change, negative = cytotoxicity [%]"
1,N#CC1=C(N)Oc2cc(O)ccc2C1c1ccc2c(c1)OCO2 (stereo not drawn),-4.19
2,CC12CC(c3ccccc3O1)C(C(=O)OCc1ccccc1)C(=O)N2 (stereo not drawn),-4.78
3,CC(C)OP(=O)(O)NC(=O)c1ccccc1,-5.2
